The full data set covers some 8,800 targets. This sample favours those with a hit. About 0.5% of all pairs of compound and target were hits.
Tests used:
Assay in all cases: log2 fold change, soluble protein after heating vs DMSO (PISA); higher = thermal stabilisation; K562 lysate, 10 uM; active = over 0.2 and 3.5 SD of the protein, either way, in both replicates (recomputed)
vemurafenib = compound: CCCS(=O)(=O)Nc1ccc(F)c(C(=O)c2c[nH]c3ncc(-c4ccc(Cl)cc4)cc23)c1F [vemurafenib]
Procedure, shortened: (§1)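 Log-two fold change in thermal stability relative to solvent controls is reported from duplicates. For each sample, crude K562 extract from dounce-homogenised pellets in PBS pH 7.4 with 1 mM MgCl2, at 1 mg/mL protein, was treated with 10 μM compound for 30 min. Aliquots heated for 3 min across 48°C-58°C were pooled, brought to 0.5% NP-40 at 4°C and cleared at 21,000xg for 90 min. The supernatant was quantified by TMTpro 16plex LC-MS/MS with channel sums equalised.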

[1] = compound: CCCS(=O)(=O)Nc1ccc(F)c(C(=O)c2c[nH]c3ncc(Cl)cc23)c1F
Procedure, shortened: as §1

barasertib = compound: CCN(CCCOc1ccc2c(Nc3cc(CC(=O)Nc4cccc(F)c4)[nH]n3)ncnc2c1)CCOP(=O)(O)O [barasertib]
Procedure, shortened: as §1

[2] = compound: CC[C@@H]1C(=O)N(C)c2cnc(Nc3ccc(C(=O)NC4CCN(C)CC4)cc3OC)nc2N1C1CCCC1
Procedure, shortened: as §1

volasertib = compound: CC[C@@H]1C(=O)N(C)c2cnc(Nc3ccc(C(=O)N[C@H]4CC[C@H](N5CCN(CC6CC6)CC5)CC4)cc3OC)nc2N1C(C)C [volasertib]
Procedure, shortened: as §1

[3] = compound: CCn1c(C(=O)N(C2CC2)C2CC2)cc2c3c(ncn3C)c(Nc3cc(C)n(C)n3)nc21
Procedure, shortened: as §1

[4] = compound: CCn1cc(-c2ccnc3[nH]c(-c4cccc(CN(C)C)c4)cc23)c(-c2ccc(NC(=O)N(C)C)cc2)n1
Procedure, shortened: as §1

[5] = compound: CN1CCC(CNc2ccc3ncc(-c4cccc(OC(F)(F)F)c4)n3n2)CC1
Procedure, shortened: as §1

saracatinib = compound: CN1CCN(CCOc2cc(OC3CCOCC3)c3c(Nc4c(Cl)ccc5c4OCO5)ncnc3c2)CC1 [saracatinib]
Procedure, shortened: as §1

sotrastaurin = compound: CN1CCN(c2nc(C3=C(c4c[nH]c5ccccc45)C(=O)NC3=O)c3ccccc3n2)CC1 [sotrastaurin]
Procedure, shortened: as §1

alvocidib = compound: CN1CC[C@H](c2c(O)cc(O)c3c(=O)cc(-c4ccccc4Cl)oc23)[C@H](O)C1 [alvocidib]
Procedure, shortened: as §1

Tubastatin A = compound: CN1CCc2c(c3ccccc3n2Cc2ccc(C(=O)NO)cc2)C1 [Tubastatin A]
Procedure, shortened: as §1

[6] = compound: CNC(=O)C1=CC=CC=C1NC2=NC(=NC=C2Cl)NC3=C(C=C(C=C3)N4CCOCC4)OC
Procedure, shortened: as §1

defactinib = compound: CNC(=O)c1ccc(Nc2ncc(C(F)(F)F)c(NCc3nccnc3N(C)S(C)(=O)=O)n2)cc1 [defactinib]
Procedure, shortened: as §1

[7] = compound: CNc1nc(-c2ccc3c(N)n[nH]c3c2)cc(N2C[C@@H](C(=O)NC3CCCCC3)CC[C@H]2C)n1
Procedure, shortened: as §1

encorafenib = compound: COC(=O)N[C@@H](C)CNc1nccc(-c2cn(C(C)C)nc2-c2cc(Cl)cc(NS(C)(=O)=O)c2F)n1 [encorafenib]
Procedure, shortened: as §1

[8] = compound: COC(=O)[C@H](CCSC)NC(=O)C1=C(C=C(C=C1)NC[C@H](CS)N)C2=CC=CC=C2
Procedure, shortened: as §1

alisertib = compound: COc1cc(Nc2ncc3c(n2)-c2ccc(Cl)cc2C(c2c(F)cccc2OC)=NC3)ccc1C(=O)O [alisertib]
Procedure, shortened: as §1

[9] = compound: COc1cc2nc(-c3cc(F)ccc3O)nc(N[C@@H]3CNC[C@H]3C(C)(C)O)c2cc1OC
Procedure, shortened: as §1

gefitinib = compound: COc1cc2ncnc(Nc3ccc(F)c(Cl)c3)c2cc1OCCCN1CCOCC1 [gefitinib]
Procedure, shortened: as §1

Measured: log2 fold change

LAS1L (UniProt Q9Y4W2)
UniProt Q9Y4W2, sequence (Q9Y4W2 whole entry, looked up): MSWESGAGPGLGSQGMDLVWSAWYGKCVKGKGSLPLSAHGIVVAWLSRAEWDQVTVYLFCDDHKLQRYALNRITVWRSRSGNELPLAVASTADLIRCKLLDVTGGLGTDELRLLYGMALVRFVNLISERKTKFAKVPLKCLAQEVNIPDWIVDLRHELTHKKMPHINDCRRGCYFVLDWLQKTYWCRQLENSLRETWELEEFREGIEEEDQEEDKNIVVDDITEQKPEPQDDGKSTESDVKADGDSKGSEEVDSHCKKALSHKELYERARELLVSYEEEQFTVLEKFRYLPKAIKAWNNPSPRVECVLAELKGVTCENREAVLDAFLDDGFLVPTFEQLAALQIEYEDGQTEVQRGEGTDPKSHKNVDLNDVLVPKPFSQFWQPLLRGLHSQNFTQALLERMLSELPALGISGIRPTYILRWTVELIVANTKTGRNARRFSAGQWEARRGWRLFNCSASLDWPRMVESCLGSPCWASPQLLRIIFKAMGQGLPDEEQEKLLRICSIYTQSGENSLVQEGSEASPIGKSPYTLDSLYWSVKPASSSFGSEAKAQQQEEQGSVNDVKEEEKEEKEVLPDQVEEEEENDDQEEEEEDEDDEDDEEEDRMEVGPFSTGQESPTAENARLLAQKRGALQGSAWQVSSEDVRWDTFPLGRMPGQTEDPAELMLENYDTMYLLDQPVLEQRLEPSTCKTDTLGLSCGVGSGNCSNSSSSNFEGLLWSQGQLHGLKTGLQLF
inactive: vemurafenib -0.027 | [1] 0.007 | barasertib -0.003 | [2] -0.051 | volasertib -0.069 | [3] 0.009 | [4] -0.055 | [5] 0.099 | saracatinib -0.031 | sotrastaurin 0.049 | alvocidib -0.015 | Tubastatin A -0.127 | [6] -0.024 | defactinib -0.02 | [7] 0.016 | encorafenib -0.04 | [8] 0.06 | alisertib -0.011 | [9] 0.01 | gefitinib -0.013

LBR (UniProt Q14739)
UniProt Q14739, sequence (Q14739 whole entry, looked up): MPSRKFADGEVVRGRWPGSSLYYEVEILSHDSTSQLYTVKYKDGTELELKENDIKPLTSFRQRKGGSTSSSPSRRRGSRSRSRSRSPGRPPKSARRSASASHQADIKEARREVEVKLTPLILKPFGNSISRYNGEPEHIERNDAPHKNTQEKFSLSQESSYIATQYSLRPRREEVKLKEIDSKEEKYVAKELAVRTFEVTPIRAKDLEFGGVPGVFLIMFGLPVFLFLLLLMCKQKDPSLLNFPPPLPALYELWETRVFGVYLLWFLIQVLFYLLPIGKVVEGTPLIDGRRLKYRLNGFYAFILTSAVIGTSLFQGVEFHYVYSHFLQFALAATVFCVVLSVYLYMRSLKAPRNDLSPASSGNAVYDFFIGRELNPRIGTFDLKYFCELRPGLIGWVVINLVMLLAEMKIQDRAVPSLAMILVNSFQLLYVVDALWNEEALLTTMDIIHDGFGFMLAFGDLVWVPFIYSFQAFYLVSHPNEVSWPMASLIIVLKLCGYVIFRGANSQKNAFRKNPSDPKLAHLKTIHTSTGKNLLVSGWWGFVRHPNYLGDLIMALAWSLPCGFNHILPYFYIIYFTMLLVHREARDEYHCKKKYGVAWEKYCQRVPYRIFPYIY
inactive: vemurafenib 0.012 | [1] 0.008 | barasertib 0.041 | [2] 0.014 | volasertib 0.156 | [3] 0.052 | [4] 0.117 | [5] -0.22 | saracatinib 0.064 | sotrastaurin 0.048 | alvocidib 0.072 | Tubastatin A 0.025 | [6] -0.063 | defactinib 0.04 | [7] -0.002 | encorafenib -0.021 | [8] 0.027 | alisertib 0.071 | [9] 0.001 | gefitinib -0.094

MAP4 (UniProt E7EVA0)
inactive: vemurafenib -0.019 | [1] 0.01 | barasertib 0.04 | [2] 0.125 | volasertib -0.021 | [3] -0.141 | [4] -0.024 | [5] 0.029 | saracatinib 0.024 | sotrastaurin -0.008 | alvocidib -0.074 | Tubastatin A 0.1 | [6] 0 | defactinib 0.01 | [7] 0.037 | encorafenib -0.04 | [8] -0.117 | alisertib -0.028 | [9] 0.054 | gefitinib 0.098

MAP2K1 (UniProt Q02750)
UniProt Q02750, sequence (Q02750 whole entry, looked up): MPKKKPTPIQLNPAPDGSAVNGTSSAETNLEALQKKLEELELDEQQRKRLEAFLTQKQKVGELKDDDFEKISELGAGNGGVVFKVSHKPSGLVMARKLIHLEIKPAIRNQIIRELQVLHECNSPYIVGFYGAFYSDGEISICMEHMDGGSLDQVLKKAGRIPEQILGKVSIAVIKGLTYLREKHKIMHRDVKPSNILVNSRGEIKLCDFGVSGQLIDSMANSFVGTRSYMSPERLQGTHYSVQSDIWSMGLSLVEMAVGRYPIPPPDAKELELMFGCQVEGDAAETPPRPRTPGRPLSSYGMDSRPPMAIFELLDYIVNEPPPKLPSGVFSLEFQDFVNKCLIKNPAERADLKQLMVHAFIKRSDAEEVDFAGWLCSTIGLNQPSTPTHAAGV
inactive: vemurafenib 0.056 | [1] 0.194 | barasertib 0.022 | [2] -0.043 | volasertib -0.051 | [3] -0.057 | [4] 0.281 | [5] -0.041 | saracatinib 0.032 | sotrastaurin 0.015 | alvocidib 0.06 | Tubastatin A -0.011 | [6] 0.066 | defactinib 0.013 | [7] 0.028 | encorafenib -0.07 | [8] -0.063 | alisertib -0.036 | [9] 0.021 | gefitinib 0.029
